Structures are written as SMILES. In all, about 2,400 compounds went through this assay and about 580 (24%) were called active.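 The calls were made as follows: active = activity change at or above the mean plus 3 SD of buffer wells without dofetilide, per plate; inactive = the rest.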 The list is a sample of the results.

Potassium voltage-gated channel subfamily KQT member 2 (Rattus norvegicus), sequence (O88943 whole entry, looked up): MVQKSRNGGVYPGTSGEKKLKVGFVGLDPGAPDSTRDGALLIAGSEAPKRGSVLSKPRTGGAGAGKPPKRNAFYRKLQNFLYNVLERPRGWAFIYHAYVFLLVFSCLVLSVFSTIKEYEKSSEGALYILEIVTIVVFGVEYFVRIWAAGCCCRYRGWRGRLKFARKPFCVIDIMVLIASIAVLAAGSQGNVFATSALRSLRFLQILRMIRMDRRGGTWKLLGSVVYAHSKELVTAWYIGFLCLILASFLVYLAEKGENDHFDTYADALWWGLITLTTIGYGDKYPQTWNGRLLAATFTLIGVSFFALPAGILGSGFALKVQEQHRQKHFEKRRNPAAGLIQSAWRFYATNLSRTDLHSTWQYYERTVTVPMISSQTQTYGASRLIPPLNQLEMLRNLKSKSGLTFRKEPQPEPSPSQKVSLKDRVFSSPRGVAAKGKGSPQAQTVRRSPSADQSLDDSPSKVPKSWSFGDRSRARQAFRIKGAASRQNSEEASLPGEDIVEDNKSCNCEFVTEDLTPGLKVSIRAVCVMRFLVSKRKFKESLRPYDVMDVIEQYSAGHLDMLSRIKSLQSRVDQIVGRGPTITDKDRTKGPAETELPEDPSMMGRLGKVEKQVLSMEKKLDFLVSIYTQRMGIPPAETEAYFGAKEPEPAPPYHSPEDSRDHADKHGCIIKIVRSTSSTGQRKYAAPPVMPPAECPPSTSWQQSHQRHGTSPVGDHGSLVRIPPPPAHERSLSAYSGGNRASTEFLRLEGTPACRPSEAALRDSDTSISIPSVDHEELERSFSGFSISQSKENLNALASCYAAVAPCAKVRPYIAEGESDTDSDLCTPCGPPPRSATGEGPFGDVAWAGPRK

This experiment addresses Potassium voltage-gated channel subfamily KQT member 2 (Rattus norvegicus) (UniProt O88943). Put plainly: rat KCNQ2 channel activation by compounds alone, confirmation, counter-screen for hERG block protector project, cell-based, CHO, FluxOR thallium flux (AID 1942).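 Also: normalized value minus buffer-control mean plus three SD of buffer wells.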 The following applies: CHO-KCNQ2 cells, FluxOR thallium flux fluorescence; at 10 µM; active compounds read high.
For `N=C1S/C(=C\c2ccc(-c3cccc(Cl)c3)o2)C(=O)N1c1nccs1`, the activity change, less the hit threshold is -9.5% (inactive). Turning to `O=c1[nH]c(N2CCN(c3ccccc3)CC2)nc2c1CCCC2`, the activity change, less the hit threshold is -11.1% (inactive). The figure for `CCC(C)(C(=O)NC1CCCC1)N(Cc1ccco1)C(=O)c1ccccn1` (centres undefined) is -21.1% (inactive); for `CC(C)(C)c1nc(SCC(=O)N2CCCC2)c2ccccc2n1` it is -0.3% (inactive); for `CC(=O)C1=C(C)NC(=O)NC1/C=C/c1ccccc1` (centres undefined) it is -23% (inactive). For `O=C(Nn1cnnc1)c1ccncc1`, the activity change, less the hit threshold is -10.9% (inactive). Turning to `COc1cccc(CN=c2c([N+](=O)[O-])nn(-c3ccccc3C)n2O)c1`, the activity change, less the hit threshold was -19.6% (inactive). The figure for `O=C(N/N=C/c1ccccn1)c1sc2ccccc2c1Cl` is 27.4% (active); for `c1ccc(SSc2ccccn2)nc1` it is -14% (inactive); for `CCc1nnc(NC(=O)c2cccc(C(=O)Nc3nnc(CC)s3)n2)s1` it is -22.2% (inactive). For the compound `CC(=O)c1c(C)nc(C)nc1NC(=O)C(C)C`, the activity change, less the hit threshold is -17.2% (inactive). The result for `S=c1nc(Cc2ccccc2)[nH]c2ccccc12` reads 76.9% (active). The figure for `CC(=O)c1c(N2CCCC2)[nH]c(-c2ccccc2)nc1=S` is -6% (inactive); for `CC(C)CCNC(=O)CCc1nnc(Cc2c[nH]c3ccccc23)o1` it is -15.1% (inactive); for `COc1ccc(C(=O)NN/C(C)=C/C(=O)c2ccccc2)cc1` it is -25.7% (inactive).

Take `CC(C)(C)NS(=O)(=O)c1ccc(NC(=O)c2cc(-c3ccccc3)nc3ccccc23)cc1`: the activity change, less the hit threshold is -22% (inactive). The result for `CC1(C)Cc2c(sc3[nH]c(=S)n(Cc4ccccc4)c(=O)c23)CO1` reads 11.3% (active); that for `C/C(N)=C(/C#N)C(=O)COC(=O)C1CCC(C(C)(C)C)CC1` (centres undefined), -10% (inactive). The result for `COC(=O)Cc1[nH]n(-c2nc3ccccc3s2)c(=O)c1C(C)=Nc1ccc(C)cc1` reads -15.8% (inactive); that for `CCCCC1(O)CC(C(F)(F)F)=NN1C(=O)COc1ccccc1` (centres undefined), -22.2% (inactive); that for `CCOC(=O)C(C)Sc1nc2c(c(-c3cccs3)c1C#N)CCC2` (centres undefined), -15.1% (inactive). For the compound `C=CCn1c(-c2cc(-c3ccc(C)cc3)nc3ccccc23)n[nH]c1=S`, the activity change, less the hit threshold was -9.8% (inactive). For `Cc1ccc(S(=O)(=O)N2C(=O)/C(=C3\SC(=S)NC3=O)c3ccccc32)cc1`, the activity change, less the hit threshold was -14.4% (inactive). As for `Oc1ccc(/C=N/Nc2nccnc2Cl)c(O)c1`, the activity change, less the hit threshold was 6.2% (active). The figure for `CC(=O)c1cc(N2CCC(C(=O)O)CC2)ccc1[N+](=O)[O-]` is -24.9% (inactive). Turning to `Cc1ccc(C(C)C)cc1OCCn1cncn1`, the activity change, less the hit threshold is -20.3% (inactive). As for `CC1=NN(C(=O)c2ccc(Cl)cc2)C(O)(c2ccccc2)C1` (centres undefined), the activity change, less the hit threshold was -5.5% (inactive). The figure for `CCc1ccc(S(=O)(=O)NC(=S)NC2CCCCC2)cc1` is 52.3% (active); for `COC(=O)c1sccc1NC(=S)NCc1ccc(Cl)cc1` it is 3.3% (active); for `CCC1(c2ccc(Cl)cc2)NC(=S)N(c2ccccc2)N1` (centres undefined) it is 84.8% (active). The figure for `O=C(NC(=S)Nc1ccccn1)c1cc(-c2ccccc2)nc2ccccc12` is -12% (inactive); for `O=C(NC(=S)Nc1nc(-c2ccccc2)cs1)c1cccs1` it is -22.7% (inactive); for `O=C(COc1ccc(Br)cc1Cl)NC(=S)N1CCc2ccccc21` it is -14.2% (inactive). The result for `O=C(CN1CCN(c2ccccc2O)CC1)NC(=O)NCc1ccco1` reads -18.7% (inactive); that for `CSc1nc(-c2ccccc2)[nH]c(=S)c1C(C)=O`, 72.6% (active); that for `CC1(C)Cc2c(ccc3ccccc23)C2=C(C(=O)N3CCCC3)C(=O)C(=O)N21`, -11.1% (inactive).

Consider `COc1ccc(C(=O)CC(=O)C(=O)Nc2ccc(C)cc2Cl)cc1`, for which the activity change, less the hit threshold was 10.2% (active).

With `O=C(NN1C(=O)C2C(c3ccccc3)C=CC(c3ccccc3)C2C1=O)c1ccncc1` (centres undefined), the activity change, less the hit threshold was -42.5% (inactive). Turning to `C/C(=N\Nc1nc2ccccc2s1)c1cccs1`, the activity change, less the hit threshold was -9.9% (inactive). The figure for `CC(C(=O)N1CCN(c2ccc([N+](=O)[O-])cc2)CC1)N1C(=O)C2CC=CCC2C1=O` (centres undefined) is -20.1% (inactive); for `Cc1cc(F)c(F)c(C(=O)N2CCOCC2)c1` it is -20.6% (inactive).

For `CN(C)CCNc1ncnc2c1sc1nc(N3CCCC3)c3c(c12)CC(C)(C)OC3`, the activity change, less the hit threshold is -13.1% (inactive). The result for `CCOC(=O)c1c(C=O)c(C)n(Cc2ccccc2)c1C` reads -14.5% (inactive). The figure for `N=c1sccn1CC(=O)Nc1ccccc1Cc1ccccc1` is -16.3% (inactive); for `CCn1c(O)c(N=NC(=S)NCC2CCCO2)c2ccccc21` (centres undefined) it is -9.1% (inactive); for `Cc1[nH]n(-c2cccc3ccccc23)c(=O)c1/C=N/c1sc2c(c1C#N)CCC2` it is -0.6% (inactive).

As to `COc1cc(C(=O)NCCNc2nc3cc(C)ccc3cc2C#N)cc(OC)c1OC`, the activity change, less the hit threshold is -18.4% (inactive). The figure for `O=[N+]([O-])c1ccc(O)c2ncccc12` is 22.1% (active); for `CCCOc1ccc(OC(=O)c2ccc(Br)o2)cc1` it is 6.3% (active). `O=C(COc1ccc(Cl)cc1)N1CCN(Cc2ccc3c(c2)OCO3)CC1`: the activity change, less the hit threshold is -4.9% (inactive). The result for `S=c1nc(-c2ccccc2)[nH]c2ccc(Br)cc12` reads 135% (active); that for `CCC(=O)N(CC)c1nc(-c2ccc(OC)cc2)cs1`, 30.9% (active). The result for `c1ccc2oc(-c3ccn[nH]3)cc2c1` reads -0.3% (inactive); that for `O=C(CSc1ncnc2c1cnn2-c1ccc(Cl)cc1)NCc1ccc2c(c1)OCO2`, -11.1% (inactive); that for `CCOc1ccc(C(=O)N(CN2CCCC2=O)c2ccc(C)cc2)cc1`, 21.8% (active). With `CC(C)(C)c1ccc(C(=O)NC(=S)Nc2nc3c(s2)CCCC3)cc1`, the activity change, less the hit threshold was 10% (active). `CC1CC(C)CN(CCCNC(=O)Cc2c(C(=O)O)[nH]c3ccccc23)C1` (centres undefined): the activity change, less the hit threshold is -14.9% (inactive).

`O=C(c1ccc(C(F)(F)F)cc1)C1CCCN(C(=O)CCc2ccncc2)C1` (centres undefined): the activity change, less the hit threshold is -24.8% (inactive). For the compound `COc1ccc(OCC(=O)NNC(=O)C(=O)Nc2cc(OC)ccc2OC)cc1`, the activity change, less the hit threshold is 15.9% (active). The result for `Cc1cc(=S)nc(-c2ccccn2)[nH]1` reads -4.4% (inactive); that for `O=C(COC(=O)c1cc(S(=O)(=O)NCc2ccccc2)ccc1O)NCc1ccccc1`, -13.2% (inactive); that for `COc1ccc(N2CCN(C(=S)NC(=O)c3cccs3)CC2)c([N+](=O)[O-])c1`, -6.4% (inactive). Regarding `O=[N+]([O-])c1cccc(/C=N/N=C\c2ccccc2)c1`, the activity change, less the hit threshold is -20.8% (inactive). The figure for `CNc1nc(N)nc(OC(C(F)(F)F)C(F)(F)F)n1` is -11% (inactive); for `Nc1nc2c(s1)CCCCCCCCCC2` it is -3% (inactive). The result for `O=C1NC(=S)SC1=C1CCCCCC1` reads 58.8% (active). Consider `O=C(CN(C(=O)CNS(=O)(=O)c1ccc(F)cc1)c1cccc(F)c1)NCC1CCCO1` (centres undefined), for which the activity change, less the hit threshold is -19% (inactive). The figure for `Cc1ccc(CNC(=O)CCc2ccc(S(=O)(=O)NCC(C)C)cc2)cc1` is -18.2% (inactive); for `COc1ccc(CNC(=O)C(=O)c2cn(CC(=O)N3CCCC3)c3ccccc23)cc1` it is -11.5% (inactive). On to `CN(C)c1oc(-c2ccccc2)nc1C#N`, for which the activity change, less the hit threshold was -16.2% (inactive). Take `O=C(CSc1nc(-c2ccccc2)nc2ccc(F)cc12)Nc1cccc(C(=O)O)c1`: the activity change, less the hit threshold is -4.9% (inactive). The result for `Oc1c(Br)cc(Br)cc1CNc1cccc2cccnc12` reads -29.6% (inactive); that for `O=c1c2cc(Cl)ccc2[nH]c(=S)n1Cc1cccs1`, -11.7% (inactive). The result for `O=C(COc1ccc2ccccc2c1)NNC(=O)C(=O)Nc1ccccc1` reads 47.2% (active); that for `Cc1cc(C)n(-c2nc3sc4c(c3c(=O)[nH]2)CCCC4)n1`, 6.2% (active); that for `COc1cc(/C=N/NC(=O)NC2CCCCC2)ccc1O`, -11.5% (inactive). The result for `O=C(Nc1ccccc1C(=O)O)c1cccc(NC(=O)c2ccccc2Br)c1` reads -16% (inactive); that for `O=c1cc(CN2CCN(S(=O)(=O)c3ccc4c(c3)OCCO4)CC2)c2ccc(O)cc2o1`, -20% (inactive). For `Cc1ccccc1C(=O)NC(=S)Nc1sc2c(c1C#N)CCC(C)C2` (centres undefined), the activity change, less the hit threshold is -29% (inactive). The result for `CSc1nc2c(c(=O)[nH]1)C(c1ccc(F)cc1)CC(=O)N2` (centres undefined) reads -16.4% (inactive).

Regarding `CC(C)(C)c1ccccc1NC(=S)NC1CCCC1`, the activity change, less the hit threshold was -7.6% (inactive). The result for `O=C(NC(=S)N1CCN(Cc2ccc3c(c2)OCO3)CC1)c1cccc(Br)c1` reads 46.4% (active). The result for `Cc1cc(NC(=O)Cn2c(=O)n(Cc3ccccc3)c(=O)c3ccccc32)no1` reads -19.9% (inactive); that for `Cc1nnc(SCC(=O)Nc2nccs2)n1N`, -19.4% (inactive); that for `COc1ccc2ncc(OC(C)=O)cc2c1`, -7.9% (inactive). On to `CCCCn1c(-c2csc(C(C)C)c2)n[nH]c1=S`, for which the activity change, less the hit threshold is 6.8% (active). Take `Cc1cc(C)n(-c2nc(NCCCN(C)C)c3c4c(sc3n2)CCCC4)n1`: the activity change, less the hit threshold is -15.9% (inactive). The figure for `CC1=CCC[C@@H]2[C@@](C)(CC/C(C)=C/C(=O)O)[C@H](C)CC[C@@]12C` is -3.2% (inactive). The result for `Cc1cc(C)n2nc(SCC(=O)NC3CCCCC3C)nc2n1` (centres undefined) reads -30.3% (inactive); that for `Cc1ccc(-n2ncc3c2CCCC3NC(=O)c2csnn2)cc1C` (centres undefined), -24.7% (inactive).

`CC1(C)Cc2c(sc(NC(=O)C(=O)N3CCCC3)c2C#N)CO1`: the activity change, less the hit threshold was -3.6% (inactive). The result for `C/C(=N/NC(=O)c1cc2ccccc2cc1O)c1ccco1` reads 72.8% (active); that for `O=C1C=C(Nc2cccc3cccnc23)c2ccccc2C1=O`, -8.1% (inactive). The figure for `Cc1nn(CC(=O)Nc2ccc(C(=O)N3CCCC3)cc2)c(=O)c2ccccc12` is 11.5% (active); for `CCCCN(C(=O)CNC(=O)c1cccs1)C(C(=O)NC1CCCC1)c1ccncc1` (centres undefined) it is -7.8% (inactive). The result for `COc1cccc(CN(C)CC2CCCN(CCc3ccc(Cl)cc3)C2)c1OC` (centres undefined) reads -26.8% (inactive). For `CCOC(=O)N1CCN(C(=O)CSc2nc3c([nH]c4ccccc43)c(=O)n2CC)CC1`, the activity change, less the hit threshold was -17.8% (inactive).

Take `CSc1ccccc1C(=O)NCc1ccc(C)cc1`: the activity change, less the hit threshold is -15.6% (inactive). The figure for `CCOC(=O)c1c(C)[nH]c(=S)c(C#N)c1-c1ccc(Cl)cc1` is 5.2% (active). The result for `CCOC(=O)Cc1csc(NC(=S)NC(=O)c2ccccc2Br)n1` reads 9.2% (active); that for `COCCNC(=O)CN(C(=O)c1ccc(N2CCCC2)nc1)c1ccccc1`, -18.5% (inactive); that for `O=C(NC(=S)Nc1cccc(C(F)(F)F)c1)c1csnn1`, 115% (active).

Turning to `N#CC(=C1SC=CS1)c1nc(-c2ccccc2)cs1`, the activity change, less the hit threshold is -21.5% (inactive). The result for `COc1cc(OC)cc(C(=O)OCC(=O)N(C)c2ccccc2)c1` reads -28% (inactive).

The values above are taken from PubChem BioAssay AID1942 (Johns Hopkins Ion Channel Center, 2009).
